This is an account of results in PubChem BioAssay AID2629 (Broad Institute, 2010).

Each structure is given as a SMILES string. Screen size: about 320,000 compounds; about 1,900 (0.59%) were called active. The sample as a whole holds a higher share of actives than the screen did. Unmarked numbers belong to inactive results. No stated cut-off is given here; in the data, active means inhibition mostly above about 10% (no sharp cut-off); inactive means mostly below about 6.7%.

One may read the inhibition as the drop in the measured response relative to a control, in per cent.

In this assay the target is Protein LANA1 (Human herpesvirus 8 type P (isolate GK18)) (UniProt Q9QR71). Description: blockers of LANA interaction with H2A/H2B – biochemical, FP readout, HTS, primary screen (AID 2629). The following applies: cell-free LANA-H2A/H2B peptide, fluorescence polarization, active compounds read high, concentration not given here. In general terms: In fluorescence polarisation assays a small probe gives low polarisation when free and higher when bound to something large.
Chain of Protein LANA1 (Human herpesvirus 8 type P (isolate GK18)) (Q9QR71 whole entry, looked up): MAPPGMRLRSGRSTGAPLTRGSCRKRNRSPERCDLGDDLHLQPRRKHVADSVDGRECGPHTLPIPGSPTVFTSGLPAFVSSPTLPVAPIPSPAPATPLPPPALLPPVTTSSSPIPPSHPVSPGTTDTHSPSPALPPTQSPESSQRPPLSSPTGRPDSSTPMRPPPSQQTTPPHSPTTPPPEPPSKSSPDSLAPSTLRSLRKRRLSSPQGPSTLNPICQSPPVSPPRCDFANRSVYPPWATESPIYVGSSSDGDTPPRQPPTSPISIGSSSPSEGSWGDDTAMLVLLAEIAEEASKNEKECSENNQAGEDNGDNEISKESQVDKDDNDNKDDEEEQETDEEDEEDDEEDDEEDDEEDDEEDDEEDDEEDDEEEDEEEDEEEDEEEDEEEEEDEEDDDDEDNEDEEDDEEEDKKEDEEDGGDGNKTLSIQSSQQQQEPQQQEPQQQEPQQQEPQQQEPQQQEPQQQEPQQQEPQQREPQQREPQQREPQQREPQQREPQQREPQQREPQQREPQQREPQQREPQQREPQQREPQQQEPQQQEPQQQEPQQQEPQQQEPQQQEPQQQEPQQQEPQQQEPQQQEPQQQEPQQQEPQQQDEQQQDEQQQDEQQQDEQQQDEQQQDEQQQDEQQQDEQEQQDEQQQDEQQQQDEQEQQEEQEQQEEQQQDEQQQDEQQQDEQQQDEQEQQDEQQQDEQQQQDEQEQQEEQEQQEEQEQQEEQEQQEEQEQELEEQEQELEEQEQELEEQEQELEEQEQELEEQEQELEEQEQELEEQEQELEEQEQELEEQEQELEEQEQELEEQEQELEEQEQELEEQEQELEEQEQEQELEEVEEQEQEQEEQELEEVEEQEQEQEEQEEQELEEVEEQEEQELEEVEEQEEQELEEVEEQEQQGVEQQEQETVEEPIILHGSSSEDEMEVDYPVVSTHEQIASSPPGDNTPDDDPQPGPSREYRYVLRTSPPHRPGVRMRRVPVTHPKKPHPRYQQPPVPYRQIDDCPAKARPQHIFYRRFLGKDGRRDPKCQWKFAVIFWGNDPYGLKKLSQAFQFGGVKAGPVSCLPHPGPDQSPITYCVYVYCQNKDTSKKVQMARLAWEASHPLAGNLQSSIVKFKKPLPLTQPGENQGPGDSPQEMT
As for `COc1ccc(S(=O)(=O)Nc2cccnc2)c(Cl)c1Cl`, the inhibition was 12.6% (active).

In the case of `CC(=O)c1nnn(-c2ccc(Cl)cc2C#N)c1C`, the inhibition is 10.1% (active). On to `COc1ccc(NC(=O)CCCN2C(=O)C(c3ccccc3)Oc3cccnc32)cc1` (centres undefined), for which the inhibition is 12.5% (active). To `CN1CCN(S(=O)(=O)c2ccc(Nc3ccc(F)cc3)nc2)CC1` belongs 3.84%. In the case of `COc1ccc(CCc2nnc(CCC(=O)NCc3cnn(-c4ccccc4C)c3)o2)cc1` it was 16.6%; in that of `O=C(Nc1ccncc1)c1ccc(Cl)c([N+](=O)[O-])c1`, -1.98%; in that of `COCc1ccc(C(=O)N2CCc3c([nH]c4ccccc34)C2c2ccccn2)s1` (centres undefined), 183% (active). To `CC1=NN(C(=O)c2ccccc2Br)C(O)(c2cccnc2)C1` (centres undefined) belongs -0.482%; to `CC(C)C(=O)NC(NC(=S)NC1CCS(=O)(=O)C1)C(Cl)(Cl)Cl` (centres undefined), 5.16%; to `Cc1ccc(S(=O)(=O)N(CC(O)CN2CCCCC2)c2cccc([N+](=O)[O-])c2)cc1` (centres undefined), 7.02%.

In the case of `Cc1ccc(NC(=O)c2sc3nc(N)c(C#N)cc3c2N)cc1`, the inhibition is 14.6% (active). In the case of `O=C(CN1CCCC1)Nc1sc2c(c1C(=O)Nc1ccccc1)CCCC2`, the inhibition is -9.6%. In the case of `CCCC(=O)OCC(=O)Nc1cc(Cl)ccc1[N+](=O)[O-]` it was 3.99%. In the case of `COc1ccc(C(=O)COC(=O)C(O)c2ccccc2)c(OC)c1` (centres undefined) it was -6.19%; in that of `Cc1ccc2c(c1)-c1c(ssc1=S)C(C)(C)N2C(=O)CN1C(=O)c2ccccc2C1=O`, -1.1%; in that of `O=C(Nc1c(C(=O)N2CCCCC2)cnn1-c1ccccc1)c1ccco1`, 0.114%. In the case of `CC(=O)c1sc(N/N=C/c2ccc(C(C)C)cc2)nc1C` it was 2.17%; in that of `CCc1nn(CCCC(=O)NC(C)c2ccccc2)c(=O)c2cc3occc3n12` (centres undefined), 1.99%; in that of `COc1ccc(C)cc1NC(=O)CNCc1cccs1`, 0.209%.

On to `Cc1ccc(NC(=O)/C(=C\c2ccccc2)NC(=O)c2ccco2)cc1`, for which the inhibition is 15.5% (active). To `C=CCc1cccc2cc(C(=O)OCC)c(=O)oc12` belongs -5.34%; to `COc1cccc(NC(=O)CN(C)C(=O)c2cc(C3CC3)nn2-c2ccccc2)c1`, 559% [above what the read-out allows, likely interference] (active). In the case of `COc1ccc(C)cc1Nc1nc(-c2c(C)[nH]c3ccccc23)cs1` it was 39.5% (active). In the case of `C=CCN(c1ccc(Cl)cc1)S(=O)(=O)c1cccc(C(=O)OCC(=O)N(C)C)c1`, the inhibition was -2.64%. In the case of `Cn1c(C(=O)OC(C(=O)NC2CCCCC2)c2ccccn2)cc2sccc21` (centres undefined) it was -2.12%; in that of `Cn1c(=O)[nH]c(=O)c2c1nc(NCCCn1ccnc1)n2Cc1cccc(Br)c1`, 17.2% (active). To `COc1cc(NC(=O)c2ccccc2NS(=O)(=O)c2ccc(Cl)s2)cc(OC)c1` belongs -1.77%; to `COC(=O)c1ccc(S(=O)(=O)N2CCC(c3nc4ccccc4o3)CC2)cc1`, 1.89%. To `O=C(COc1ccc(Cl)cc1)NCCSc1ccccc1` belongs -4.08%. For `O=C(c1ccccc1)c1cccn1CC(=O)N1CCN(c2ccc(F)cc2)CC1`, the inhibition is 5.58%. In the case of `Cc1cc(Nc2ccc(Br)cc2)nc2ccccc12` it was -0.269%; in that of `CCN(CCn1cccn1)Cc1nc(-c2ccc(C(=O)OC)cc2)no1`, 0.645%; in that of `Nc1ccn(CC(=O)N2CCN(c3ccccn3)CC2)c(=O)n1`, 0.94%. As to `CC(C)(C)OC(=O)C[C@@H]1C/C=C\C[C@@H](CC(=O)N[C@H](CO)Cc2ccccc2)C(=O)NCCOC1=O`, the inhibition is -192%. `Cc1noc(C)c1NC(=O)Nc1cccc2c1O[C@H](CN(C)S(=O)(=O)c1c(C)noc1C)[C@@H](C)CN([C@H](C)CO)C2=O`: the inhibition was -5.54%. In the case of `CCc1c(O)cc2n(c1=O)-c1ccccc1C2(C)C` it was 5.7%; in that of `COc1ccc(NC(=O)C2CCCN(S(=O)(=O)c3cccc4cccnc34)C2)cc1` (centres undefined), -2.43%; in that of `COc1cc(C(=S)N2CCOCC2)ccc1O`, 9.41%. To `O=C(C1CCN(S(=O)(=O)Cc2ccccc2)CC1)N1CCCc2ccccc21` belongs 1.2%; to `Cc1ccc(S(=O)(=O)NC(C(=O)N2CCOCCOCCOCCOCC2)c2ccccc2)cc1` (centres undefined), -3.32%; to `Cc1cccc(C(=O)NCC(=O)OCC(=O)N(C)CC(=O)Nc2ccccc2Cl)c1`, -3.61%. To `Cc1ccc(CCN2CC(C(=O)NCCc3ccccc3)CC2=O)cc1` (centres undefined) belongs 18.8%.

On to `COc1ccccc1Oc1ccc(S(=O)(=O)Nc2cccnc2)cc1`, for which the inhibition is 2.24%.

Regarding `CCCCNc1ccc(C(=O)Nc2cccc(C)n2)cc1[N+](=O)[O-]`, the inhibition is -3.43%. `CCOc1cc(C(=O)OCC(=O)Nc2cccc(C)c2)ccc1OCC(=O)N1CCOCC1`: the inhibition was 25.3% (active). For the compound `COc1ccccc1NC(=O)C1CCCN1S(=O)(=O)c1ccc(Cl)cc1` (centres undefined), the inhibition was -0.219%. As to `CC(C)C[C@H]1CN=C(Nc2ccccc2)N1CC1CCCCC1`, the inhibition is -0.894%. As for `O=C(CN1CCCCCC1)Nc1ccc(S(=O)(=O)N2CCCCC2)cc1`, the inhibition is 7.61%. To `Cn1cc(CN2CCC(C(O)CCc3ccccc3)CC2)c(-c2ccccc2F)n1` (centres undefined) belongs 1.03%; to `Cc1ccccc1-n1nc(C)c2cc(C(=O)NC3CC3)sc21`, 0.464%. In the case of `CC(O)c1ccc(OCCN(C)c2ccccn2)cc1` (centres undefined), the inhibition was 0.184%.

On to `O=C(Nc1cccnc1)c1ccc(Cl)c([N+](=O)[O-])c1`, for which the inhibition was -2.67%. In the case of `CCOC(=O)N1CCN(CC(=O)Nc2cc(C)nn2-c2nc3ccccc3s2)CC1` it was 16.1% (active).

For `CSCCC(NS(=O)(=O)c1ccc(C)cc1)C(=O)NCCc1c[nH]c2ccccc12` (centres undefined), the inhibition was -5.03%. In the case of `CN(CC(=O)Nc1c(Cl)cccc1Cl)C(=O)c1ccncc1` it was 111% (active); in that of `Cc1cc(C)c(C)c(S(=O)(=O)N[C@@H](C)C(=O)OC(C)C(=O)NC(N)=O)c1C` (some centres undefined), 0.241%. In the case of `O=C(O)Cc1ccc(NCc2ccccc2Cl)cc1` it was 4.61%. In the case of `Cc1ccc(NC(=O)CSCC(=O)Nc2sccc2C#N)cc1` it was 1.52%; in that of `O=C(/C=C/Nc1ccc(S(=O)(=O)Nc2cnc3ccccc3n2)cc1)c1cccnc1`, 5.47%. With `O=C(CSc1nc2ccccc2c(=O)n1-c1ccc(F)cc1)NC1CC1`, the inhibition is 0.0498%. To `COCCCNC(=S)N(CCN(C)C)Cc1cc2cc3c(cc2[nH]c1=O)OCCO3` belongs 9.12% (active); to `CCOc1ccc(CCNC(=O)COC(=O)c2c(OC)cccc2OC)cc1OCC`, 1.41%; to `CCOc1c2ccc(C(=O)NCc3ccc(OC(F)(F)F)cc3)cc2nn1C`, -0.924%.

As to `CN(c1ccccc1)S(=O)(=O)c1ccc(Cl)c(C(=O)OCC(N)=O)c1`, the inhibition was -3.79%.

Turning to `COCCCNC(=O)C1CC(=O)N(CCc2ccccc2)C1` (centres undefined), the inhibition was 0.409%. To `O=C(Nc1ccccc1C(=O)N1CCCCCC1)c1ccccc1Cl` belongs -5%; to `CN(C)S(=O)(=O)c1ccc(NC(=O)COC(=O)Cn2[nH]c(=O)c3ccccc3c2=O)cc1`, 3.02%. On to `Cc1ccc(C)c(NC(=O)COC(=O)Cn2c(C)csc2=O)c1`, for which the inhibition is -0.0986%. In the case of `CCOc1ncccc1C(=O)OCC(=O)NC1CC1` it was -3.51%.

For the compound `COc1ccc(C(=O)NC2CC2)cc1OC1CCN(C/C=C/c2ccccc2)CC1`, the inhibition is 5.63%. To `COc1ccc(C(CCN(Cc2ccc(OC)c(OC)c2)C(=O)CCl)c2ccccc2)cc1` (centres undefined) belongs -1.72%. Consider `CC(=O)Nc1ccc(S(=O)(=O)NNC(=O)CCc2ccccc2)cc1`, for which the inhibition was -3.72%. For `COc1ccc(C(=O)NC(C)c2nccs2)cc1OC1CCN(C(C)C)CC1` (centres undefined), the inhibition was 4.31%.

Take `CS(=O)(=O)N1CCN(CC(=O)NC2CCCC2)CC1`: the inhibition was 3.66%. In the case of `COc1ccc(C(=O)Nc2c(N)nc(SCC(=O)Nc3ccc(C(C)=O)cc3)[nH]c2=O)cc1` it was 2.95%. In the case of `CC1Cc2cc(/C(O)=C3\C(=O)C(=O)N(Cc4cccnc4)C3c3ccccc3F)ccc2O1` (centres undefined) it was 12.2% (active); in that of `Cc1onc(-c2ccccc2Cl)c1C(=O)OCC(=O)c1ccccc1`, 4.43%. In the case of `CC(C)(C)C1CCC(C(=O)NCC(c2cccs2)N2CCOCC2)CC1` (centres undefined) it was -3%; in that of `CCc1nnc(NC(=O)[C@@H](NC(=O)c2cccc(C)c2)C(C)C)s1`, 1.78%; in that of `COc1ccc(C(=O)NC(C)Cn2nc(C)cc2C)cc1OC1CCN(C(C)=O)CC1` (centres undefined), 16.1% (active).

Regarding `CC1(C)N=C(c2ccccn2)C(C)(C)N1O`, the inhibition is 3.45%. To `O=S(=O)(NC1CCCCC1)c1ccc(F)c2ccccc12` belongs -1.01%; to `COc1c(Br)cc2c(C)c(C(=O)N3CCOCC3)oc2c1Br`, -7.01%; to `O=C(NCCCN1CCCCC1)C1CC(=O)N(CCc2ccccc2)C1` (centres undefined), 15% (active).
